Results taken from PubChem BioAssay AID1159580 (chemical genetic matrix, 2015).
Values joined by “and” are separate entries in the source; they are usually repeats but may differ in a detail not shown here. Identical values can stand only once. Out of some 5,500 compounds screened, about 2,000 (36%) were called active. About 18% were inconclusive and are not listed. No stated cut-off is given here; in the data, active means normalized growth mostly below about 0.91 (no sharp cut-off); inconclusive means no clear call, values can overlap the other calls; inactive means mostly above about 0.92. The list shows a part of the results.

Assay: chemical genetic growth profiling, strain panel (AID 1159580);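 further: tested at 20 µM; growth read once vehicle control cultures reached saturation at 30 °C; 1 = growth at the plate median or of vehicle wells; lower values mean less growth of the strain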
Settings: S. cerevisiae deletion strains, growth OD
[1] = locus YAL013W, strain DEP1, active compounds read low
[2] = locus YMR307W, strain GAS1, active compounds read low
[3] = locus YNL322C, strain KRE1, active compounds read low

Measured: normalized growth

NC(N)=N[C@@H](CCC(=O)O)C(=O)O
inactive: [1] 1.03 | locus YAL040C, strain CLN3, active compounds read low 1.09 | locus YCL061C, strain MRC1 (second series), active compounds read low 1.01 | locus YDR363W, strain ESC2, active compounds read low 1.02 | locus YER002W, strain NOP16, active compounds read low 1 | [2] 1.01 | locus YNL128W, strain TEP1, active compounds read low 1 | locus YNL153C, strain GIM3, active compounds read low 1.02 | locus YNL175C, strain NOP13, active compounds read low 1.01 | locus YNL197C, strain WHI3, active compounds read low 1.02 | locus YNL224C, strain SQS1, active compounds read low 1 | [3] 1.02 | locus YOR083W, strain WHI5 (second series), active compounds read low 1.04

C[N+]1(C)C2CC[C@H]1CC(OC(=O)C(O)c1ccccc1)C2 (stereo partly drawn)
inactive: [1] 0.996 | locus YAL021C, strain ccr4, active compounds read low 1.02 | locus YAL026C, strain drs2, active compounds read low 1 | locus YAL030W, strain snc1, active compounds read low 0.999 | locus YBL061C, strain skt5, active compounds read low 1 | locus YBR009C, strain hhf1, active compounds read low 0.996 | locus YBR021W, strain FUR4, active compounds read low 0.985 | locus YBR023C, strain chs3, active compounds read low 0.992 | locus YBR171W, strain sec66, active compounds read low 1 | locus YBR229C, strain ROT2, active compounds read low 0.996 | locus YBR231C, strain swc5, active compounds read low 1 | locus YBR279W, strain paf1, active compounds read low 1.01 | locus YCL011C, strain gbp2, active compounds read low 0.984 | locus YCL016C, strain dcc1, active compounds read low 0.971 | locus YCL029C, strain bik1, active compounds read low 0.995 | locus YCL061C, strain MRC1, active compounds read low 0.998 | locus YCL069W, strain vba3, active compounds read low 0.996 | locus YCR088W, strain abp1, active compounds read low 0.993 | locus YDL005C, strain med2, active compounds read low 0.991 | locus YDL035C, strain GPR1, active compounds read low 0.993 | locus YDL040C, strain nat1, active compounds read low 0.997 | locus YDL074C, strain BRE1, active compounds read low 1.01 | locus YDL101C, strain DUN1, active compounds read low 0.996 | locus YDL134C, strain PPH21, active compounds read low 1.01 | locus YDL185W, strain tfp1, active compounds read low 1.01 | locus YDL192W, strain arf1, active compounds read low 1.02 | locus YDR001C, strain nth1, active compounds read low 0.993 | locus YDR069C, strain doa4, active compounds read low 1.02 | locus YDR101C, strain arx1, active compounds read low 0.976 | locus YDR137W, strain rgp1, active compounds read low 0.992 | locus YDR159W, strain sac3, active compounds read low 1.03 | locus YDR162C, strain NBP2, active compounds read low 0.997 | locus YDR195W, strain ref2 1.01 | locus YDR297W, strain sur2, active compounds read low 1 | locus YDR318W, strain mcm21, active compounds read low 1.02 | locus YDR334W, strain swr1, active compounds read low 1 | locus YDR335W, strain msn5, active compounds read low 1 | locus YDR388W, active compounds read low 1.01 | locus YDR392W, strain spt3, active compounds read low 0.94 | locus YDR502C, strain sam2, active compounds read low 1.02 | locus YEL003W, strain gim4, active compounds read low 1.01 | locus YEL037C, strain rad23, active compounds read low 1 | locus YEL061C, strain CIN8 (second series), active compounds read low 1 | locus YEL061C, strain CIN8, active compounds read low 0.995 | locus YER015W, strain faa2, active compounds read low 1 | locus YER016W, strain bim1, active compounds read low 1.01 | locus YER110C, active compounds read low 1.02 | locus YER111C, strain swi4, active compounds read low 0.997 | locus YER155C, strain BEM2 (second series), active compounds read low 1 | locus YER155C, strain BEM2, active compounds read low 0.988 | locus YER167W, strain BCK2, active compounds read low 0.977 | locus YFR010W, strain ubp6, active compounds read low 1 | locus YGL078C, strain dbp3, active compounds read low 1.03 | locus YGL086W, strain mad1, active compounds read low 1 | locus YGL167C, strain pmr1, active compounds read low 1.01 | locus YGL173C, strain kem1, active compounds read low 1.01 | locus YGL227W, strain vid30, active compounds read low 0.988 | locus YGL240W, strain doc1, active compounds read low 1.01 | locus YGL248W, strain PDE1, active compounds read low 0.999 | locus YGL253W, strain hxk2, active compounds read low 1 | locus YGR135W, strain pre9, active compounds read low 1.04 | locus YGR229C, strain SMI1, active compounds read low 0.976 | locus YGR252W, strain gcn5, active compounds read low 1.03 | locus YHR013C, strain ard1, active compounds read low 0.999 | locus YHR027C, strain rpn1, active compounds read low 1.01 | locus YHR030C, strain SLT2, active compounds read low 0.978 and 0.976 | locus YHR079C, strain IRE1 (second series), active compounds read low 1.01 | locus YHR079C, strain IRE1, active compounds read low 0.967 | locus YHR094C, strain hxt1, active compounds read low 1.01 | locus YHR129C, strain ARP1, active compounds read low 1.01 | locus YHR142W, strain chs7, active compounds read low 0.973 | locus YHR200W, strain rpn10, active compounds read low 1.02 | locus YIL066C, strain RNR3, active compounds read low 0.999 | locus YIL073C, strain SPO22, active compounds read low 1.05 | locus YIL125W, strain kgd1, active compounds read low 0.995 | locus YIR030C, strain dcg1, active compounds read low 1.01 | locus YJL092W, strain hpr5, active compounds read low 0.995 | locus YJL095W, strain BCK1 (second series), active compounds read low 0.999 | locus YJL095W, strain BCK1, active compounds read low 1.01 and 0.993 | locus YJL115W, strain asf1, active compounds read low 0.987 | locus YJL129C, strain trk1, active compounds read low 1.01 | locus YJL134W, strain LCB3, active compounds read low 0.989 | locus YJL154C, strain vps35, active compounds read low 0.993 | locus YJL164C, strain tpk1, active compounds read low 1 | locus YJL166W, strain qcr8, active compounds read low 0.999 | locus YJL168C, strain set2, active compounds read low 1.01 | locus YJL187C, strain SWE1 (second series), active compounds read low 1 | locus YJL187C, strain SWE1, active compounds read low 1 | locus YJR043C, strain POL32, active compounds read low 1 | locus YJR066W, strain TOR1, active compounds read low 0.928 | locus YKL009W, strain mrt4, active compounds read low 1.01 | locus YKL068W, active compounds read low 1 | locus YKL085W, strain MDH1 (second series), active compounds read low 1 | locus YKL085W, strain MDH1, active compounds read low 1 | locus YKL160W, strain elf1, active compounds read low 1 | locus YKL190W, strain CNB1, active compounds read low 0.985 | locus YKR001C, strain vps1, active compounds read low 0.996 | locus YKR026C, strain gcn3, active compounds read low 0.999 | locus YKR091W, strain srl3, active compounds read low 0.997 | locus YLL001W, strain dnm1, active compounds read low 0.98 | locus YLL026W, active compounds read low 0.999 | locus YLL041C, strain sdh2, active compounds read low 1 | locus YLR027C, strain aat2, active compounds read low 1 | locus YLR039C, strain RIC1, active compounds read low 0.967 | locus YLR058C, strain SHM2, active compounds read low 1.01 | locus YLR102C, strain apc9, active compounds read low 1.02 | locus YLR113W, strain HOG1, active compounds read low 1 | locus YLR221C, strain rsa3, active compounds read low 0.955 | locus YLR258W, strain gsy2, active compounds read low 0.983 | locus YLR262C, strain YPT6 (second series), active compounds read low 1 | locus YLR262C, strain YPT6, active compounds read low 0.977 | locus YLR268W, strain sec22, active compounds read low 1.03 | locus YLR320W, strain mms22, active compounds read low 0.978 | locus YLR330W, strain CHS5, active compounds read low 1 | locus YLR342W, strain FKS1 (second series), active compounds read low 1 | locus YLR342W, strain FKS1, active compounds read low 1 | locus YLR357W, strain rsc2, active compounds read low 1.01 | locus YLR370C, strain arc18, active compounds read low 0.993 | locus YLR371W, strain rom2, active compounds read low 1 | locus YLR384C, strain iki3, active compounds read low 0.994 | locus YLR418C, strain cdc73, active compounds read low 1.05 | locus YML016C, strain PPZ1, active compounds read low 1.01 | locus YML032C, strain rad52, active compounds read low 0.999 | locus YML120C, strain ndi1, active compounds read low 0.964 | locus YML124C, strain tub3, active compounds read low 1.01 | locus YMR058W, strain fet3, active compounds read low 1.01 | locus YMR078C, strain ctf18, active compounds read low 1.03 | locus YMR125W, strain sto1, active compounds read low 0.996 | locus YMR129W, active compounds read low 0.999 | locus YMR205C, strain PFK2, active compounds read low 0.992 | locus YMR223W, strain ubp8, active compounds read low 1.02 | locus YMR231W, strain pep5, active compounds read low 1 | [2] 0.983 | locus YNL067W, strain RPL9B, active compounds read low 0.995 | locus YNL071W, strain lat1, active compounds read low 1 | locus YNL183C, strain NPR1, active compounds read low 0.956 | locus YNL209W, strain ssb2, active compounds read low 1 | locus YNL233W, strain BNI4, active compounds read low 1 | locus YNL248C, strain rpa49, active compounds read low 1 | locus YNL250W, strain rad50, active compounds read low 1.02 | locus YNL271C, strain bni1, active compounds read low 1.02 | locus YNL298W, strain CLA4, active compounds read low 1.03 | locus YNL307C, strain MCK1, active compounds read low 1.02 | locus YNL322C, strain KRE1 (second series), active compounds read low 0.991 | [3] 0.998 | locus YNR049C, strain mso1, active compounds read low 1.01 | locus YNR052C, strain pop2, active compounds read low 1.02 | locus YOL012C, strain htz1 1.26 | locus YOL147C, strain pex11, active compounds read low 1.02 | locus YOR001W, strain rrp6, active compounds read low 1.03 | locus YOR061W, strain CKA2, active compounds read low 1.01 | locus YOR069W, strain VPS5, active compounds read low 0.987 | locus YOR070C, strain gyp1, active compounds read low 0.999 | locus YOR080W, strain dia2, active compounds read low 0.994 | locus YOR083W, strain WHI5, active compounds read low 1 | locus YOR106W, strain vam3, active compounds read low 1 | locus YOR136W, strain idh2, active compounds read low 1.02 | locus YOR144C, strain elg1, active compounds read low 1.01 | locus YOR184W, strain ser1, active compounds read low 1.03 | locus YOR231W, strain MKK1, active compounds read low 0.983 | locus YOR265W, strain rbl2, active compounds read low 0.996 | locus YOR270C, strain vph1, active compounds read low 1.01 | locus YOR290C, strain snf2, active compounds read low 0.966 | locus YOR316C, strain cot1, active compounds read low 1.02 | locus YPL051W, strain arl3, active compounds read low 1.01 | locus YPL055C, strain LGE1, active compounds read low 0.985 | locus YPL078C, strain atp4, active compounds read low 1 | locus YPL106C, strain sse1, active compounds read low 0.99 | locus YPL240C, strain hsp82, active compounds read low 0.997 | locus YPL256C, strain CLN2, active compounds read low 0.982 | locus YPR119W, strain clb2, active compounds read low 1.01 | locus YPR141C, strain kar3, active compounds read low 1.02 | locus YPR163C, strain tif3, active compounds read low 1.02 | locus YPR167C, strain met16, active compounds read low 1.02 | strain wtn01, active compounds read low 1.03
